Measurements: PubChem BioAssay (NCI)
About 83,000 compounds went through this panel and 20% of them were active in at least one assay; those are over-represented in the sample as a whole.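 Each cell line was grown in a 96-well plate and treated with one concentration of compound for 48 hours. Values below 10 were considered active.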 Values without a mark were called inactive. Activity calls are given as the source filed them.

Experiments:
Assay in all cases: NCI-60 one-dose screen, 48 h (100 = growth as untreated, 0 = no growth, -100 = all killed)
Settings in all cases: 10 µM unless noted
[1] = test system: NCI-H23 lung
[2] = test system: NCI-H226 lung
[3] = test system: NCI-H322M lung
[4] = test system: HOP-62 NSCLC
[5] = test system: NCI-H460 lung
[6] = test system: HOP-92 NSCLC
[7] = test system: NCI-H522 lung
[8] = test system: A549/ATCC NSCLC
[9] = test system: 786-0 renal
[10] = test system: COLO 205 colon
[11] = test system: DU-145 prostate
[12] = test system: K-562 leukemia
[13] = test system: MALME-3M melanoma
[14] = test system: MDA-MB-231 breast
[15] = test system: RXF 393 renal
[16] = test system: SF-268 CNS
[17] = test system: SF-295 CNS
[18] = test system: SF-539 CNS
[19] = test system: UACC-257 melanoma
[20] = test system: M14 melanoma

Row | Compound | growth [1] | growth [2] | growth [3] | growth [4] | growth [5] | growth [6] | growth [7] | growth [8] | growth [9] | growth [10] | growth [11] | growth [12] | growth [13] | growth [14] | growth [15] | growth [16] [%] | growth [17] | growth [18] | growth [19] | growth [20]
1 | CCCCN1C(=O)/C(=c2\sc3n(c2=O)C2C(NN=3)N(CC)C(=O)N2CC)c2ccccc21 (stereo not given) | 25% | 51.1% | 52.9% | 18% | 3.01% (active) | 26.8% | -15.2% (active) | 7.06% (active) | 22.1% | 1.59% (active) | 8.48% (active) | 5.85% (active) | 36.4% | 8.32% (active) | -29.5% (active) | 42.5 | 2.37% (active) | -40.4% (active) | -9.63% (active) | 6.24% (active)
2 | C=C(C)[C@@H]1CC[C@]2(C(=O)O)CC[C@]3(C)[C@H](CC[C@@H]4[C@@]5(C)C[C@@H](Cc6cn(CCO[C@@H]7O[C@H](COC(C)=O)[C@H](OC(C)=O)[C@H](OC(C)=O)[C@H]7OC(C)=O)nn6)[C@H](O)C(C)(C)[C@@H]5CC[C@]43C)[C@@H]12 | 60.5% | 81.9% | 82.7% | 80.7% | 62% | -3.81% (active) | 64.1% | 61.8% | 78.9% | 96.5% | 81.8% | 53% | 77.7% | 48.1% | 77.5% | 61.2 | 76.7% | 79.3% | 61.9% | 81.2%
3 | CNC(=O)c1cc(Oc2ccc3c(c2)sc2nc(-c4cc(OC)c(OC)c(OC)c4)cn23)ccn1 | 61.1% | 49% | 72.5% | 66.8% | 66.2% | 15.8% | 50.4% | 63.6% | 68.1% | 16.7% | 75.2% | 29.3% | -8.33% (active) | 33.8% | 63.2% | 72 | 51% | 62.8% | 49.7% | 52%
4 | Cc1cc(Cl)ccc1Nc1nc(C(F)(F)F)ccc1C(=O)N/N=C/c1ccc([N+](=O)[O-])cc1 | -1.74% (active) | 6.08% (active) | -18.6% (active) | -33.6% (active) | -34.3% (active) | -31.6% (active) | -13.3% (active) | -15.3% (active) | -61.2% (active) | -65.6% (active) | 5.82% (active) | -1.48% (active) | -13.5% (active) | -51.5% (active) | 5.4% (active) | 13.8 | -56.4% (active) | 3.77% (active) | -13.1% (active) | 26.9%
5 | CC(C)(C)n1cc(-c2ccnc(NCCNS(=O)(=O)c3cccc(F)c3)c2)c(-c2ccccc2)n1 | 79.1% | 90.1% | 97.8% | 101% | 90.7% | 3.59% (active) | 79.8% | 79.9% | 81.2% | 78.3% | 96.1% | 44.2% | 107% | 87% | 96.8% | 97.7 | 76.8% | 88.1% | 98.9% | 94.8%
6 | Cc1ccc(-c2csc(NC(=O)CN3CCN(c4cc5c(cc4F)c(=O)c(C(=O)O)cn5C4CC4)CC3)n2)cc1 | 4.26% (active) | 28.6% | 12.4% | 11.2% | 14.4% | -16.4% (active) | -11.7% (active) | 3.47% (active) | 22.6% | -17.6% (active) | 13.1% | 9.66% (active) | -2.34% (active) | 6.47% (active) | 27.2% | 23.2 | -2.97% (active) | 23.7% | -12.9% (active) | 23%
7 | COc1cc(CNC(=O)CCCC/C=C/C(C)C)ccc1OCc1nnc(Nc2ccc([N+](=O)[O-])cc2)o1 | 54.9% | 62.1% | 57.6% | 67.6% | 33.5% | -2.56% (active) | 73% | 49% | 22.2% | 70.9% | 62% | 59.6% | 69.6% | 67.1% | 54.1% | 79.7 | 64.9% | 70.2% | 77.6% | 66.4%
